# From PubChem BioAssay AID1645838 (ICCB-Longwood Screening Facility, Harvard Medical School, 2021)
# Among all 2,000 compounds or so, about 100 (5%) were called active. Cut-off read from the data, not from the text of the source: active = z-score above about 2; inactive = the rest. The full list was thinned out, with actives kept by preference.
# Experiment: modulators of mitochondrial supercomplex assembly, cell-based, luminescence, Hoechst nuclei count (AID 1645838);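 note: control cybrid cells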;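 for z-score: higher means more mitochondrial supercomplex formation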
# Conditions: Cells, luminescence/Hoechst cell count ratio, supercomplex reporter; for z-score: stronger effect = higher value; for cell count: measured here: cell number, Hoechst nuclei count
# [1] = library stock concentration (final well concentration not given) 46 uM
# [2] = library stock concentration (final well concentration not given) 278 uM
# [3] = library stock concentration (final well concentration not given) 1.67 mM
# [4] = library stock concentration (final well concentration not given) 10 mM
# [5] = library stock concentration (final well concentration not given) 80 uM
# [6] = library stock concentration (final well concentration not given) 400 uM
# [7] = library stock concentration (final well concentration not given) 2 mM
structure (smiles),measurement,setting,value
C=C(C)[C@@H]1CCC(C)=C[C@H]1c1c(O)cc(C)cc1O,z-score,,-0.799 (inactive)
same,cell count,,5690
Nc1nc2c([nH]c(=O)n2[C@@H]2O[C@H](CO)[C@@H](O)[C@H]2O)c(=O)[nH]1,z-score,,-0.949 (inactive)
same,cell count,,5870
COc1cc(NC(=O)c2ccc(-c3ccc(Cl)cc3)o2)cc(OC)c1,z-score,[1],-0.316 (inactive)
same,z-score,[2],0.0249 (inactive)
same,z-score,[3],-0.417 (inactive)
same,z-score,[4],-1 (inactive)
same,cell count,[1],6650
same,cell count,[2],6230
same,cell count,[3],6670
same,cell count,[4],6710
COc1cccc(-c2ccc(NC(=O)C3=C(C(=O)O)CCC3)c(F)c2)c1,z-score,[1],0.0997 (inactive)
same,z-score,[2],0.11 (inactive)
same,z-score,[3],-0.285 (inactive)
same,z-score,[4],7.02 (active)
same,cell count,[1],6810
same,cell count,[2],6860
same,cell count,[3],6660
same,cell count,[4],3760
NC(=O)c1cccc(-c2cccc(OC(=O)NC3CCCCC3)c2)c1,z-score,,-0.595 (inactive)
same,cell count,,5600
C[C@@H](O)CCC[C@H](O)/C=C/C1=C(C/C=C\CCCC(=O)O)C(=O)CC1,z-score,,-0.229 (inactive)
same,cell count,,5100
c1ccc(Cc2ccncc2)cc1,z-score,[5],-0.46 (inactive)
same,z-score,[6],-0.111 (inactive)
same,z-score,[7],-0.201 (inactive)
same,z-score,[4],-0.169 (inactive)
same,cell count,[5],5970
same,cell count,[6],5030
same,cell count,[7],5260
same,cell count,[4],5220
CC/C=C\C/C=C\C/C=C\CCCCCCCC(=O)O,z-score,,-0.381 (inactive)
same,cell count,,5900
CCCCCCCCCCCC(=O)CC(=O)N[C@H]1CCOC1=O,z-score,,-0.866 (inactive)
same,cell count,,5800
CCCCC[C@H](O)/C=C/[C@H]1CC[C@@H](O)[C@@H]1CCCCCCC(=O)O,z-score,,0.234 (inactive)
same,cell count,,5240
CC1COCCN1c1cc(C2(S(C)(=O)=O)CC2)nc(-c2cccc3[nH]ccc23)n1 (configuration not stated),outcome,library stock 10 mM,inactive; censored for cell count
same,z-score,[5],-0.307 (inactive)
same,z-score,[6],-0.152 (inactive)
same,z-score,[7],2.1 (active)
same,cell count,[5],5900
same,cell count,[6],5550
same,cell count,[7],2180
CCCCC[C@H](O)/C=C/[C@H]1[C@H](O)CC(=O)[C@@H]1CC(=O)CCCCC(=O)O,z-score,,0.036 (inactive)
same,cell count,,5230
CN(C)C1CCc2[nH]c3ccc(NC(=O)c4ccc(F)cc4)cc3c2C1 (configuration not stated),z-score,[1],-0.478 (inactive)
same,z-score,[2],-0.381 (inactive)
same,z-score,[3],-0.318 (inactive)
same,z-score,[4],-0.368 (inactive)
same,cell count,[1],6480
same,cell count,[2],6070
same,cell count,[3],6670
same,cell count,[4],6110
CCCCC[C@H](O)/C=C/[C@H]1C2COC(C2)[C@@H]1C/C=C/CCCC(=O)O (some centres not stated),z-score,,-0.6 (inactive)
same,cell count,,5320
Cc1cc(Nc2cc(N3CCN(C)CC3)nc(Sc3ccc(NC(=O)C4CC4)cc3)n2)n[nH]1,outcome,library stock 80 µM,inactive; censored for cell count
same,outcome,library stock 400 µM,inactive; censored for cell count
same,outcome,library stock 2 mM,inactive; censored for cell count
same,outcome,library stock 10 mM,inactive; censored for cell count
same,z-score,[5],5.13 (active)
same,cell count,[5],1630
CCCCC(C)(C)[C@H](O)/C=C/[C@H]1C=CC(=O)[C@@H]1CCCCCCC(=O)O,z-score,,0.218 (inactive)
same,cell count,,4930
CCCCC[C@@H](O)/C=C/[C@H]1[C@H](O)CC(=O)[C@@H]1C/C=C\CCCC(=O)O,z-score,,-0.0831 (inactive)
same,cell count,,5100
CCCCCCCCCCCCCCCCCCCCCCCCCCCCCCO,z-score,,-1.19 (inactive)
same,cell count,,5750
CCCCCCCCCCCCCCP(=O)(O)O,z-score,,1.99 (active)
same,cell count,,4360
CCCCCCCCCCCC(=O)O,z-score,,0.0111 (inactive)
same,cell count,,5210
O=C(O)CCn1nnc2ccccc21,z-score,[1],-0.598 (inactive)
same,z-score,[2],-0.676 (inactive)
same,z-score,[3],-0.406 (inactive)
same,z-score,[4],-0.311 (inactive)
same,cell count,[1],7120
same,cell count,[2],7440
same,cell count,[3],7310
same,cell count,[4],7490
Cn1cncc1[C@@](N)(c1ccc(Cl)cc1)c1ccc2c(c1)c(-c1cccc(Cl)c1)cc(=O)n2C,z-score,[5],0.384 (inactive)
same,z-score,[6],1.69 (inactive)
same,z-score,[7],2.04 (active)
same,z-score,[4],1.89 (inactive)
same,cell count,[5],5540
same,cell count,[6],3990
same,cell count,[7],3590
same,cell count,[4],3700
CCCCCCCC/C=C\CCCCCCCCCCCCCC(=O)N[C@@H](CO)[C@H](O)/C=C/CCCCCCCCCCCCC,z-score,,0.191 (inactive)
same,cell count,,5540
CCCCC[C@H]1/C=C/[C@@H]2[C@@H](C/C=C\CCCC(=O)O1)[C@@H](O)C[C@H]2O,z-score,,-1.49 (inactive)
same,cell count,,5780
Cn1c2cc(S(C)=O)sc2c2cnn(Cc3cccc(N)c3)c(=O)c21 (configuration not stated),z-score,[1],0.266 (inactive)
same,z-score,[2],0.15 (inactive)
same,z-score,[3],-0.3 (inactive)
same,z-score,[4],-0.338 (inactive)
same,cell count,[1],6150
same,cell count,[2],6110
same,cell count,[3],6540
same,cell count,[4],6600
O=P(O)(O)O[C@H]1[C@@H](O)[C@H](O)[C@@H](OP(=O)(O)O)[C@H](OP(=O)(O)O)[C@H]1O,z-score,,-0.14 (inactive)
same,cell count,,4340
COC(=O)NC(C)CNc1nccc(-c2cn(C(C)C)nc2-c2cc(Cl)cc(NS(C)(=O)=O)c2F)n1 (configuration not stated),z-score,[1],-0.459 (inactive)
same,z-score,[2],-0.411 (inactive)
same,z-score,[3],0.775 (inactive)
same,z-score,[4],4.21 (active)
same,cell count,[1],6450
same,cell count,[2],6190
same,cell count,[3],4330
same,cell count,[4],1620
CCN(C)C(=O)Oc1cccc(C(C)N(C)C)c1 (configuration not stated),z-score,[5],-0.403 (inactive)
same,z-score,[6],-0.339 (inactive)
same,z-score,[7],-0.314 (inactive)
same,z-score,[4],-0.639 (inactive)
same,cell count,[5],6790
same,cell count,[6],6310
same,cell count,[7],6660
same,cell count,[4],6230
Cc1ccc(-c2nn(C(C)(C)C)c3ncnc(N)c23)cc1,z-score,[1],0.0479 (inactive)
same,z-score,[2],0.621 (inactive)
same,z-score,[3],1.98 (active)
same,z-score,[4],5.9 (active)
same,cell count,[1],6410
same,cell count,[2],5940
same,cell count,[3],6220
same,cell count,[4],4640
